Assay results taken from PubChem BioAssay AID493205 (National Center for Advancing Translational Sciences (NCATS), 2011).
The other results are listed elsewhere or left out. Records with an inconclusive call do not appear. Values without a mark were called inactive. Active and inactive are the calls of the source. Calls follow the shape of the dose curve; as a rule, active = well fitted inhibition curve with a large enough effect; inconclusive = small, poorly fitted or top-dose-only effect, or effect the other way; inactive = no such curve, though single readings can be large or run the other way.

target: Muscleblind-like protein 1 (Homo sapiens) (UniProt Q9NR56); experiment: qHTS Assay for Inhibitors of MBNL1-poly(CUG) RNA binding: Initial hit validation in AlphaScreen assay for MBNL1-(CUG)12 binding; settings: AlphaScreen MBNL1-His / biotin-(CUG)12 binding; series mostly up to 57.7 µM; activity, negative = inhibition: at the top concentration
Text: NIH Chemical Genomics Center [NCGC] NIH Molecular Libraries Probe Production Centers Network [MLPCN] MLPCN Grant: R03 MH087421-01 Assay Submitter (PI): Charles Thornton NCGC Assay Overview: Expanded CTG repeats in the 3' untranslated region of the DM protein kinase (DMPK) gene causes type I myotonic dystrophy (DM1). DM1 is a multi-systemic disease with a prevalence of 1/7000. Clinical features include myotonia, progressive muscle weakness and wasting, cardiac arrhythmia, insulin resistance, hypersomnolence, cataracts, and other symptoms. The pathogenic effect of expanded CTG repeats stems from deleterious effects of the mutant transcript. CUGexp mRNA accumulates in nuclear foci and sequesters proteins of the muscleblind family, of which MBNL1 is the most common family member in skeletal muscles. The binding interaction between MBNL1 and CUGexp tracts leads to deregulation of alternative splicing and is therefore a key molecular step in the pathogenesis of DM1. […]
NCGC Assay Protocol Summary: This is a proximity-based binding assay with MBNL1-His and Biotin-(CUG)12 RNA. […] The AC50 values were determined from concentration-response data modeled with the standard Hill equation Assay buffer: 20mM HEPES, 110mM KCl, 10mM NaCl, 2mM MgCl2, 2mM CaCl2, 5mM DTT, 0.1% BSA, 0.05% Tween 20 1536-well assay protocol for the MBNL1-(CUG)12 binding assay: (1) Add 2 ul/well 20nM MBNL1-His, 20nM Biotin-(CUG)12 (2) Add 23 nL compounds in DMSO solution. […] (3) Add 1 ul of Nickel-coated AlphaScreen acceptor beads (6.25 ng/ul final concentration) (4) Incubate 30 min at room temperature (5) Add 1 ul of Streptavidin-conjugated AlphaScreen donor beads (6.25 ng/ul final concentration) (6) Incubate 60 min at room temperature (7) Detect the assay plate in a EnVision plate reader (PerkinElmer) with AlphaScreen protocol Keywords: mytonic dystrophy type I, DM1, muscleblind like 1, MBNL1, CUG expansion, protein-RNA binding inhibitor, high throughput screening, MLSMR, MLSCN, NIH Roadmap, qHTS and NCGC

Chain of Muscleblind-like protein 1 (Homo sapiens) (Q9NR56 whole entry, looked up): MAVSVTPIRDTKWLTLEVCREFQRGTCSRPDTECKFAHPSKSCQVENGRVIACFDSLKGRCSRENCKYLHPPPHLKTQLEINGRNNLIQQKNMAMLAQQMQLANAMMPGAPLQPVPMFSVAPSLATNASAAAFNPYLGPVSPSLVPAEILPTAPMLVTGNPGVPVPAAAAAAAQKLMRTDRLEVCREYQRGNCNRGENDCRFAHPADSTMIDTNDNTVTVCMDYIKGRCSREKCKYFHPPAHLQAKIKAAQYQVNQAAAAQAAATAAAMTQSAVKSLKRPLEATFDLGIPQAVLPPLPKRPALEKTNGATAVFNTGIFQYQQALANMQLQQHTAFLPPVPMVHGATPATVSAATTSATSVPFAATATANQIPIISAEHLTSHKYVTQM

| Compound | activity, negative = inhibition | Potency |
| --- | --- | --- |
| COc1cccc(NC(=O)Cn2cnc3sc(C)c(S(=O)(=O)N4CCN(C)CC4)c3c2=O)c1 | -4.19% | – |
| CCOC(=O)c1c(C)[nH]c2c1-c1ccccc1C(=O)C2=O | – | 4.11 µM (active) |
| COc1ccc(Cc2n[nH]c(=S)n2NC(=O)Nc2ccc(C)cc2)cc1 | -7.23% | – |
